Assay results published in PubChem BioAssay (NCATS).
Results filed as inconclusive are left out. A number with no mark means an inactive call. The source made the active and inactive calls. Calls follow the shape of the dose curve; as a rule, active = well fitted cell-killing curve with a large enough effect; inconclusive = small, poorly fitted or top-dose-only effect, or effect the other way; inactive = no such curve, though single readings can be large or run the other way.

assay: Viability qHTS for spleen associated tyrosine kinase inhibitor (SYKi) naive MV4-11 cells (AID 1963823); conditions: MV4-11 AML viability, CellTiter-Glo luminescence, 72 h; series mostly up to 45 µM; viability (% of control): at the top concentration; also: nearly all actives have a fitted effect of over 40% in size
Method in brief: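 Seeding of 500 SYKi-naive MV4-11 cells per well onto pre-dispensed compounds preceded a 72 hr incubation at 37 C. Luminescent CellTiter-Glo signal, read after 10 min at room temperature, reflected viable cells.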
Potency is read from the fitted curve at half-maximal effect.

SMILES | viability (% of control) | Potency
COc1ccc(S(=O)(=O)Nc2nc(-c3cccc([N+](=O)[O-])c3)cs2)cc1OC | 71.5% | –
COc1cc(/C=C/C(=O)OC[C@H]2O[C@@H](OC3OC=C(C(=O)O)C4C(O)CC(C)(O)C34)[C@H](O)[C@@H](O)[C@@H]2O)cc(OC)c1O (stereo not given in full) | 63.4% [at 17.3 µM] | –
CC1(C)C(=O)N2c3ccccc3[C@]3(CC(n4cnc5ccccc5c4=O)C(=O)O3)[C@H]2N1O (stereo not given in full) | 57.2% [at 17.3 µM] | –
O=c1[nH]cnc2c([C@@H]3N[C@H](CO)[C@@H](O)[C@H]3O)c[nH]c12 | 65.3% | –
C=C1CC[C@@H]2[C@](C)(CO[C@@H]3O[C@H](CO)[C@@H](O)[C@H](O)[C@H]3O)CCC[C@@]2(C)[C@@H]1CCC1=CCOC1=O | 70.1% [at 17.3 µM] | –
COc1c(C(CC(C)C)OC(C)=O)ccc(Oc2c(O)cc(C)cc2/C=C/C(C)=O)c1C(=O)O (stereo not given) | 50.6% [at 17.3 µM] | –
C/C=C1/[C@H](O[C@@H]2O[C@H](CO)[C@@H](O)[C@H](O)[C@H]2O)OC=C(C(=O)OC)[C@H]1CC(=O)OCCc1ccc(OC(=O)C[C@@H]2C(C(=O)OC)=CO[C@@H](O[C@@H]3O[C@H](CO)[C@@H](O)[C@H](O)[C@H]3O)/C2=C/C)cc1 | 67.3% [at 9.25 µM] | –
COc1cc([C@@H](O[C@@H]2O[C@H](CO)[C@@H](O)[C@H](O)[C@H]2O)[C@@H]2CO[C@H](c3ccc(O)c(OC)c3)[C@H]2CO)ccc1O | 75.3% [at 17.3 µM] | –
CC1=CC(=O)C2C(C)(C)CC(O)CC2(C)C1CO (stereo not given) | 68.1% | –
COc1ccc2c(c1)C[C@H](C(=O)Nc1ccc(-c3cn[nH]c3)cc1OCCN(C)C)CO2 | – | 0.651 µM (active)
